High-throughput results from PubChem.
CYP2C9 inhib = inhibitors of human CYP2C9 | inhibition, % at 5 µM | P11712 | AID 777 | 96,000 compounds, 20% hits | CYP2C9 Supersomes, luciferin-H conversion, luminescence;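 active means blocking of liver enzyme CYP2C9 beyond about 50% at 5 µM, limit read from the data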
Target sequence (P11712 whole entry, looked up): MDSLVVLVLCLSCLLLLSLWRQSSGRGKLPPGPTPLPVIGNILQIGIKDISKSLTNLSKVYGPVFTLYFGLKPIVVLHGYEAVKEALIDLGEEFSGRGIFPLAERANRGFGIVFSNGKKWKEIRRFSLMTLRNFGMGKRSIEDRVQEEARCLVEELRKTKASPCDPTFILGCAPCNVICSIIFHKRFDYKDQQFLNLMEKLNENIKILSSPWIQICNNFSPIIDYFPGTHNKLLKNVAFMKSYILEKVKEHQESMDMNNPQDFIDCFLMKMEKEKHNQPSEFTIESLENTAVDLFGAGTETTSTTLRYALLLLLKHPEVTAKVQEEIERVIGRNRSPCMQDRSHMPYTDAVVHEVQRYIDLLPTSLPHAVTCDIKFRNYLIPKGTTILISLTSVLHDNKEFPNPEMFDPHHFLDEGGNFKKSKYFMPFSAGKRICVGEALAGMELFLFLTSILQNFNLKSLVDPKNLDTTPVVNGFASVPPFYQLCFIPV
CYP2C19 activ = increases human CYP2C19 enzyme activity. P33261. recombinant CYP2C19, luciferin-H EGE luminescence; hits give high values; 0 = fully inhibited enzyme, 1 = untreated enzyme. activation factor at 5 µM. 96,000 tested, under 10 active. AID 1025;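 active means activation factor of at least 2 at 5 µM in the primary screen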;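 further: 0 = wells with 2.5 mM tranylcypromine and 1 = vehicle-only wells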
CYP2C19 inhib = inhibitors of human CYP2C19; P33261; CYP2C19 Supersomes, luciferin-H EGE luminescence, 30 min; inhibition, % at 5 µM; 96,000 compounds, 21% hits; AID 778;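 active means CYP2C19 inhibition above a set limit at 5 µM in the primary screen, cut at about 50% in these data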;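 further: plate controls were negative control wells for no effect and 2.5 mM tranylcypromine positive control for full effect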
Pyk2 oligo antag = Pyk2 (human) oligomerization antagonism | Q14289 | Q293 cells, Pyk2 FERM NanoBiT luminescence; hits give low values | z-score (the deposit names both 25 µM and 10 µM) | 99,000 compounds, 0.83% hits;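 active means Z-score of -3 or lower, scaled per plate to the spread of control and sample wells; inactive means z-score above -3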;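 further: negative z-score means lost luminescence so less FERM oligomerization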
CYP2C9 activ = activators of human CYP2C9; P11712; recombinant CYP2C9, luciferin-H conversion, luminescence; hits give high values; factor 1 = untreated enzyme, 0 = blocked; activation factor at 5 µM; 96,000 compounds, 1.4% hits; AID 1024;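 active means activation factor of 2 or more for CYP2C9 at a 5 µM dose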;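 further: 0 = sulfaphenazole-blocked wells and 1 = vehicle-only wells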
* marks the source's active call; other numbers are inactive results. Rows were chosen to be rich in hits. Some 28% of all compounds tested hit in one or more screens of this group.

`CCn1c(-c2ccccc2)c[nH]c1=S` gave CYP2C9 inhib 31, CYP2C19 activ 0.4, CYP2C19 inhib 58*, Pyk2 oligo antag 1.7 and CYP2C9 activ 0.7.
For Cc1ccc(-n2nc(C)c3c2OC(N)=C(C#N)C3c2cccs2)cc1 (stereo not drawn) the results were CYP2C9 inhib 27, CYP2C19 activ 0.9, CYP2C19 inhib 7, Pyk2 oligo antag 0.29 and CYP2C9 activ 0.7.
CC(=O)c1sc2nc(=O)c(C)nn2c1C was read as CYP2C9 inhib -12, CYP2C19 activ 1.1, CYP2C19 inhib -5, Pyk2 oligo antag -0.38 and CYP2C9 activ 1.1.
For CC(CN1CCOCC1)OC(=O)c1ccccc1Br (stereo not drawn) the results were CYP2C9 inhib -6, CYP2C19 activ 0.2, CYP2C19 inhib 76*, Pyk2 oligo antag 1.3 and CYP2C9 activ 1.1.
`O=C(c1cc2nc(-c3ccco3)cc(C(F)(F)F)n2n1)N1CCN(c2ccc(F)cc2)CC1` gave CYP2C9 inhib 64*, CYP2C19 activ 0.2, CYP2C19 inhib 81*, Pyk2 oligo antag -0.02 and CYP2C9 activ 0.4.
`CCOC(=O)c1c(C)nc2sc3c(=O)n(-c4ccc(C(C)=O)cc4)cnc3c2c1-c1ccc(OC)cc1` gave CYP2C9 inhib 76*, CYP2C19 activ 0.3, CYP2C19 inhib 70*, Pyk2 oligo antag 0.35 and CYP2C9 activ 0.2.
For O=C(NCc1ccc(F)cc1)C(c1cccs1)N(C(=O)c1csnn1)C1CC1 (stereo not drawn) the results were CYP2C9 inhib -14, CYP2C19 activ 0.8, CYP2C19 inhib 23, Pyk2 oligo antag 0.41 and CYP2C9 activ 1.1.
Cc1ccc(S(=O)(=O)NCCN=C(CN2CCOCC2)NS(=O)(=O)c2ccc(C)cc2)cc1 was read as CYP2C9 inhib 76*, CYP2C19 activ 0.8, CYP2C19 inhib 24, Pyk2 oligo antag 0.47 and CYP2C9 activ 0.2.
For Cc1nc(SCC(=O)Nc2ccc3c(c2)OCO3)c(C#N)c2c1CCCC2 the results were CYP2C9 inhib 16, CYP2C19 activ 0.8, CYP2C19 inhib 21, Pyk2 oligo antag -3.2* and CYP2C9 activ 0.8.
CCc1ccc(N2CC(C(=O)Nc3cccnc3)CC2=O)cc1 (stereo not drawn) was read as CYP2C9 inhib 74*, CYP2C19 activ 0.4, CYP2C19 inhib 58*, Pyk2 oligo antag 0.88 and CYP2C9 activ 0.3.
For COc1ccc(Cl)cc1C(=O)n1nc(C)cc1C the results were CYP2C9 inhib -13, CYP2C19 activ 0.7, CYP2C19 inhib 27, Pyk2 oligo antag -2.5 and CYP2C9 activ 1.1.
COc1ccc(C2(C(=O)NCCCN3CCOCC3)CCOCC2)cc1 was read as CYP2C9 inhib -3, CYP2C19 activ 1, CYP2C19 inhib 3, Pyk2 oligo antag 1.3 and CYP2C9 activ 1.
For COCC(=O)Nc1nnc(CCc2ccccc2)s1 the results were CYP2C9 inhib 6, CYP2C19 activ 0.8, CYP2C19 inhib 21, Pyk2 oligo antag 0.43 and CYP2C9 activ 0.9.
Screening O=C(CC1Sc2ccccc2NC1=O)Nc1cccc(-c2nnc3n2CCCCC3)c1 (stereo not drawn) returned Pyk2 oligo antag 0.14.
For Cc1nc2ccccc2n2c(-c3ccccc3)c3c(=O)n(C)c(=O)n(C)c3c12 the results were CYP2C9 inhib 29, CYP2C19 activ 0.9, CYP2C19 inhib 10, Pyk2 oligo antag -0.39 and CYP2C9 activ 0.7.
Screening O=C(c1cc2ccccc2oc1=O)N1CCN(C(=O)C2CCCO2)CC1 (stereo not drawn) returned CYP2C9 inhib -22, CYP2C19 activ 0.8, CYP2C19 inhib 19, Pyk2 oligo antag -0.48 and CYP2C9 activ 1.2.
Screening CCS(=O)(=O)Nc1ccc(Cc2ccc(NS(=O)(=O)CC)cc2)cc1 returned CYP2C9 inhib 87*, CYP2C19 activ 0.3, CYP2C19 inhib 70*, Pyk2 oligo antag -0.06 and CYP2C9 activ 0.1.
For C=CCSc1nnnn1-c1ccc(OC)cc1 the results were CYP2C9 inhib 66*, CYP2C19 activ 0, CYP2C19 inhib 98*, Pyk2 oligo antag 2.1 and CYP2C9 activ 0.3.
Screening COc1ccccc1CNC(=O)N[C@@H](Cc1ccccc1)C(=O)O returned CYP2C9 inhib 21, CYP2C19 activ 0.3, CYP2C19 inhib 70*, Pyk2 oligo antag 0.94 and CYP2C9 activ 0.8.
For COc1cccc(C2N(c3cccc(Cl)c3)C(=O)C3CCCN32)c1OC (stereo not drawn) the results were CYP2C9 inhib 70*, CYP2C19 activ 0.2, CYP2C19 inhib 78* and CYP2C9 activ 0.3.
For O=C1CCCCC1Sc1nnc(Cc2cccs2)n1CCc1ccccc1 (stereo not drawn) the results were CYP2C9 inhib 70*, CYP2C19 activ 0.3, CYP2C19 inhib 68*, Pyk2 oligo antag -0.63 and CYP2C9 activ 0.3.
CCOC(=O)c1ccc(NC(=O)CSc2nc(SC)ns2)cc1 was read as CYP2C9 inhib 60*, CYP2C19 activ 0.5, CYP2C19 inhib 55*, Pyk2 oligo antag 0.58 and CYP2C9 activ 0.4.
Screening O=C(NN1C(=O)c2ccccc2C1=O)C1CCCCC1 returned CYP2C9 inhib 5, CYP2C19 activ 0.9, CYP2C19 inhib 12, Pyk2 oligo antag -0.32 and CYP2C9 activ 1.
`CC(NC(=O)CN(C)Cc1nc2ccccc2c(=O)[nH]1)c1ccccc1` (stereo not drawn) gave CYP2C9 inhib 29, CYP2C19 activ 0.7, CYP2C19 inhib 32, Pyk2 oligo antag -0.26 and CYP2C9 activ 0.7.
`Cc1cc(Cl)ccc1OCC(=O)NC1CCCC1` gave CYP2C9 inhib 67*, CYP2C19 activ 0, CYP2C19 inhib 98*, Pyk2 oligo antag 0.19 and CYP2C9 activ 0.3.
CN(C(=O)c1ccc(-c2nn(C)c(=O)c3ccccc23)cc1)c1ccccc1 was read as CYP2C9 inhib 62*, CYP2C19 activ 0.5, CYP2C19 inhib 47, Pyk2 oligo antag 0.46 and CYP2C9 activ 0.4.
Screening Cc1c(-c2ccco2)[n+](=O)c2c(n1[O-])CCCCC2 returned CYP2C9 inhib -3, CYP2C19 activ 0.5, CYP2C19 inhib 47, Pyk2 oligo antag 0.95 and CYP2C9 activ 1.
`CN1CCN(c2nc3c(c(=O)n(C)c(=O)n3C)n2CC(=O)C23CC4CC(CC(C4)C2)C3)CC1` gave CYP2C9 inhib -21, CYP2C19 activ 1.1, CYP2C19 inhib -11, Pyk2 oligo antag 0.45 and CYP2C9 activ 1.2.
For CCc1ccc2c(c1)cc(CN(C(=S)Nc1cccc(C)c1)C1CC1)c1nnnn12 the results were CYP2C9 inhib 68*, CYP2C19 activ 1, CYP2C19 inhib 1, Pyk2 oligo antag -0.06 and CYP2C9 activ 0.3.
Screening CCOC(=O)Cc1csc(NC(=O)C2CCCCC2C(=O)O)n1 (stereo not drawn) returned CYP2C9 inhib 12, CYP2C19 activ 1, CYP2C19 inhib -2, Pyk2 oligo antag 0.32 and CYP2C9 activ 0.9.
`CSc1nc(=O)n(-c2ccccc2)c(C)c1C(C)=O` gave CYP2C9 inhib 4, CYP2C19 activ 1, CYP2C19 inhib -3, Pyk2 oligo antag 0.11 and CYP2C9 activ 1.
Screening Cc1ccc(C(=O)CC2(O)C(=O)N(CCc3ccccc3)c3ccc(Br)cc32)o1 (stereo not drawn) returned CYP2C9 inhib 93*, CYP2C19 activ 0, CYP2C19 inhib 98*, Pyk2 oligo antag -1.5 and CYP2C9 activ 0.1.
